Screening data deposited in PubChem by several laboratories.
Compounds with a hit are over-represented: about 2.2% of the library has one in this group of screens.
TWEAK-Fn14 inh: inhibitors of TWEAK-Fn14 signaling, primary screen, luciferase reporter cells, uHTS; TWEAK-stimulated Fn14 reporter cells, luciferase luminescence, 8 h; actives 2% (n = 360,000); inhibition, % at 10 µM; in the data active = inhibition above about 50%
TROY NFkB inh: inhibitors of TROY-driven NF-kB signaling, primary screen, Q293 LMP1-TROYcd cells, NF-kB luciferase, uHTS. Q293 LMP1-TROYcd NF-kB luciferase reporter, 4 h. actives 0.98% (n = 360,000). inhibition, % at 10 µM;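 active = compounds whose plate-normalised and pattern-corrected inhibition of the luciferase reporter signal at the single screening dose is 50% or more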
HSP90 inh: HSP90 inhibitors, primary screen, cell lysate, luminescence | Heat shock protein HSP 90 (rabbit reticulocyte lysate; luciferase refolding) | Rabbit reticulocyte lysate, luciferase refolding luminescence, 3 h | inhibition, % at 5.6 µM | actives 0.91% (n = 290,000);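 active = inhibition above the screen-wide mean plus 3 SD, computed separately per campaign, cut at about 16% in these data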;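 also: 0% = DMSO wells and 100% = 60 µM geldanamycin wells; inhibitors lower the luminescence because luciferase stays unfolded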
LGR2 antag: inhibitors of bursicon-induced LGR2 CRE-luciferase signal, primary screen, cell-based, HEK293, CRE-luciferase reporter, bursicon stimulation; Drosophila bursicon receptor LGR2 (rickets); bursicon-stimulated, 4 h; inhibition, % at 9.99 µM; actives 0.35% (n = 380,000); AID 720647, 2013;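 active = drop in luminescence signal, shown as inhibition above about 50% in the replicate tests, limit read from the data, passing the limit was not always enough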;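 also: agonist challenge used bursicon conditioned medium at about half maximal strength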
HSP90 inh confirm: HSP90 inhibitors, confirmation, cell lysate, luminescence | shares compounds with HSP90 inh | rabbit reticulocyte lysate, luciferase refolding luminescence, 3 h | inhibition, % at 5.9 µM | actives 64% (n = 2,300); in the data active = inhibition above about 18%;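 also: 0% = vehicle wells and 100% = reference inhibitor wells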
luciferase ctr: firefly luciferase inhibitors, HSP90 counter-screen, confirmation, artefact control for HSP90 inhibitor project, biochemical, luminescence, triplicate | shares compounds with HSP90 inh | purified native firefly luciferase | inhibition, % at 5.9 µM | actives 48% (n = 2,300) | AID 1847, 2009;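 active = inhibition above the mean inhibition of all tested sample wells plus 3 SD, cut at about 10% in these data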;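 also: 0% = DMSO with luciferase and 100% = wells lacking luciferase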
Target sequence (P08659 whole entry, looked up): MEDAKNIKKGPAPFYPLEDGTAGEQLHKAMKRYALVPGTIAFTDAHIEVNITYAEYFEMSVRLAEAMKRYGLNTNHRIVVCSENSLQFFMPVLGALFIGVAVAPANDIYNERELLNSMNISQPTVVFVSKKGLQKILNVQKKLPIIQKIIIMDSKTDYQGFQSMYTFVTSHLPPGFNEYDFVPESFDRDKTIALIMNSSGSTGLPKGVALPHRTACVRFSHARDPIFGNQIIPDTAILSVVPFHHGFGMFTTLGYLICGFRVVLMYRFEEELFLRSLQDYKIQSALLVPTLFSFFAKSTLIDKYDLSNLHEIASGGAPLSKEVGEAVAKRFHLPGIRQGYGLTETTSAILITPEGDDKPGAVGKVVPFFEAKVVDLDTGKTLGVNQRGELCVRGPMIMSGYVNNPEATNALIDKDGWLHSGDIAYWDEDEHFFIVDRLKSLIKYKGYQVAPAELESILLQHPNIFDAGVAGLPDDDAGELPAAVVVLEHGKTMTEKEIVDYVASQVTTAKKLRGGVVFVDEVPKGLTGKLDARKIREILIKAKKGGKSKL
The depositor's hits bear a star.

How did O=C(c1cccc(-c2ccccc2F)c1)N1CC[C@@H](N2CCC(O)CC2)[C@H](O)C1 do in these assays?
TWEAK-Fn14 inh: -3; TROY NFkB inh: 5; HSP90 inh: 84*; LGR2 antag: 28; HSP90 inh confirm: 4; luciferase ctr: -4

Results for CC(=O)c1ccc(NC(=O)c2cnn3ccccc23)cc1 ?
TWEAK-Fn14 inh: 71*; TROY NFkB inh: 17; HSP90 inh: 42*; LGR2 antag: inconclusive; HSP90 inh confirm: 63*; luciferase ctr: 12*

Results for O=C(O)c1ccc(N/N=C/C(Br)=C/c2ccccc2)cc1 ?
TWEAK-Fn14 inh: 34; TROY NFkB inh: -6; HSP90 inh: 24*; LGR2 antag: -82; HSP90 inh confirm: 50*; luciferase ctr: 35*

How did C[C@H]1CN([C@@H](C)CO)S(=O)(=O)c2ccc(C3=CCCCC3)cc2O[C@H]1CN(C)C(=O)C1CC1 do in these assays?
LGR2 antag: -16

What do the screens show for `O=S(=O)(c1ccccc1)N1CC[C@@H]2[C@H](CO)Nc3ccc(C#Cc4cccc(F)c4)cc3[C@@H]21`?
LGR2 antag: 4

What do the screens show for `O=C(Nc1nc2ccccc2[nH]1)c1ccc([N+](=O)[O-])cc1`?
TWEAK-Fn14 inh: 35; TROY NFkB inh: -35; HSP90 inh: 3; LGR2 antag: -66

What do the screens show for `NCCCN1CCOCC1`?
TWEAK-Fn14 inh: 5; TROY NFkB inh: 4; HSP90 inh: 1

What do the screens show for `COc1ccc2c3c([nH]c2c1)[C@H](CO)N(C(=O)Cc1ccccc1)CC31CN(C(=O)Cc2ccccc2)C1`?
LGR2 antag: -32

What do the screens show for `CCCc1ccc(OCc2ccc(C(=O)N/N=C/c3cccnc3)o2)cc1`?
TWEAK-Fn14 inh: -21; TROY NFkB inh: 0; HSP90 inh: 36*; LGR2 antag: -162; HSP90 inh confirm: 26*; luciferase ctr: -15

How did C[C@H]1CN([C@@H](C)CO)C(=O)c2cccc(NC(=O)c3cnccn3)c2O[C@H]1CN(C)C(=O)NC1CCCCC1 do in these assays?
LGR2 antag: -12

How did O=C(NC[C@H]1[C@@H](c2ccccc2)[C@@H](CO)N1CC1CCCC1)c1cccnc1 do in these assays?
LGR2 antag: 24

What do the screens show for `O=C(O)c1ccc(N/N=C/c2c[nH]c3ccccc23)cc1`?
TWEAK-Fn14 inh: -16; TROY NFkB inh: 53*; HSP90 inh: 82*; LGR2 antag: 59*; HSP90 inh confirm: 89*; luciferase ctr: 86*

What do the screens show for `C[C@H]1CCCCO[C@H](CN(C)C)[C@@H](C)CN([C@@H](C)CO)C(=O)c2cc(NS(=O)(=O)c3ccccc3)ccc2O1`?
LGR2 antag: -1

What do the screens show for `CCCNC(=O)N[C@@H]1CC[C@@H](CCn2cc(-c3cccc(F)c3)nn2)O[C@H]1CO`?
LGR2 antag: -1

Results for COc1ccc(-c2cccc(NC(=O)c3ccco3)c2)nn1 ?
TWEAK-Fn14 inh: 4; TROY NFkB inh: -9; LGR2 antag: 2

How did Cc1cc(C(=O)O)ccc1N/C=C1\CCCC(C)C1=O (stereo unspecified) do in these assays?
TWEAK-Fn14 inh: 25; HSP90 inh: 34*; HSP90 inh confirm: 70*; luciferase ctr: 32*

Results for CCN1c2cccc3cccc(c23)S1(=O)=O ?
TWEAK-Fn14 inh: -13; TROY NFkB inh: -11; HSP90 inh: 8; LGR2 antag: 20

How did Cc1ccc(-c2onc3ccc(C4OCCO4)cc23)cc1 do in these assays?
TWEAK-Fn14 inh: 1; TROY NFkB inh: -61; HSP90 inh: 35*; LGR2 antag: -46; HSP90 inh confirm: 1; luciferase ctr: -20

How did C[C@H]1CN([C@@H](C)CO)C(=O)c2cc(C#CC3CC3)cnc2O[C@H]1CN(C)Cc1ccccn1 do in these assays?
LGR2 antag: -13

What do the screens show for `COc1ccc(F)cc1-c1cc(C(=O)NCc2cc(C(F)(F)F)cc(C(F)(F)F)c2)[nH]n1`?
TWEAK-Fn14 inh: 8; TROY NFkB inh: 29; LGR2 antag: 22

What do the screens show for `COc1ccccc1Nc1nnc(SCC2CCCCO2)s1` (stereo unspecified)?
TWEAK-Fn14 inh: 65*; TROY NFkB inh: 29; HSP90 inh: 32*; LGR2 antag: 36; HSP90 inh confirm: 38*; luciferase ctr: 39*

How did C[C@@H]1CN([C@@H](C)CO)C(=O)Cc2cc(NS(C)(=O)=O)ccc2O[C@@H]1CN(C)C(=O)Nc1ccc(F)cc1 do in these assays?
LGR2 antag: 18

What do the screens show for `Cn1cc(/C=C/C(=O)c2ccccc2)c2ccccc21`?
TWEAK-Fn14 inh: 71*; TROY NFkB inh: 21; HSP90 inh: 20*; HSP90 inh confirm: 36*; luciferase ctr: 45*

What do the screens show for `Cc1ccccc1Nc1nc(-c2sc(NC(=O)c3ccc([N+](=O)[O-])cc3)nc2C)cs1`?
HSP90 inh: 79*; HSP90 inh confirm: 53*; luciferase ctr: -4

How did CO[C@H]1CN(C)C(=O)c2cc(NS(C)(=O)=O)ccc2OC[C@@H](C)N(CCC(F)(F)F)C[C@@H]1C do in these assays?
LGR2 antag: 16

How did Cc1cccc(NC(=O)c2sc3nc(-c4ccccc4)cn3c2C)n1 do in these assays?
TWEAK-Fn14 inh: 6; TROY NFkB inh: 7; HSP90 inh: 27*; LGR2 antag: -16; HSP90 inh confirm: 15; luciferase ctr: -21

Results for Cc1noc(C)c1NC(=O)N(C)C[C@H]1Oc2ccc(NS(=O)(=O)c3cn(C)cn3)cc2CC(=O)N([C@H](C)CO)C[C@@H]1C ?
LGR2 antag: 1

Results for O=C(Nc1cccc(-c2csc(Nc3ccccc3)n2)c1)c1cc([N+](=O)[O-])cc(C(F)(F)F)c1 ?
TWEAK-Fn14 inh: 10; TROY NFkB inh: 10; HSP90 inh: -6; LGR2 antag: -25

What do the screens show for `CCOc1ccc(C(=O)Nc2cccc(C(=O)O)c2)cc1Cl`?
TWEAK-Fn14 inh: 35; TROY NFkB inh: -52; HSP90 inh: 88*; LGR2 antag: 76*; HSP90 inh confirm: 88*; luciferase ctr: 72*

How did COc1ccc(-n2ncc3c(N4CCCCC4)ncnc32)cc1 do in these assays?
TWEAK-Fn14 inh: 104*; TROY NFkB inh: 86*; HSP90 inh: 67*; HSP90 inh confirm: 90*; luciferase ctr: 86*

What do the screens show for `O=C(NCc1cccs1)C1CCCCC1`?
TWEAK-Fn14 inh: 5; TROY NFkB inh: -12; HSP90 inh: 26*; HSP90 inh confirm: -3; luciferase ctr: -7

How did Cc1noc(C)c1S(=O)(=O)Nc1ccc2c(c1)C(=O)N([C@H](C)CO)C[C@@H](C)[C@H](CN(C)Cc1ccc(C(F)(F)F)cc1)O2 do in these assays?
LGR2 antag: 11
